Results reported in PubChem BioAssay AID1159580 (chemical genetic matrix, 2015).
Where “and” joins values, the source holds several entries; their conditions need not be identical. Equal values may be shown once. Among all 5,500 compounds or so, about 2,000 (36%) were called active. Another 18% or so got no clear call; they are omitted. Cut-off read from the data, not from the text of the source: active = normalized growth mostly below about 0.91 (no sharp cut-off); inconclusive = no clear call, values can overlap the other calls; inactive = mostly above about 0.92. The list shows a part of the results.

Assay: chemical genetic growth profiling, strain panel (AID 1159580);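 note: tested at 20 µM; growth read once vehicle control cultures reached saturation at 30 °C; 1 = growth at the plate median or of vehicle wells; lower values mean less growth of the strain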
Details: S. cerevisiae deletion strains, growth OD

Measured: normalized growth

CCCN1C[C@H](CSC)C[C@@H]2c3cccc4[nH]cc(c34)C[C@H]21
inactive: locus YAL013W, strain DEP1, stronger effect = lower value 0.997 | locus YAL021C, strain ccr4, stronger effect = lower value 0.978 | locus YAL026C, strain drs2, stronger effect = lower value 1.02 | locus YAL030W, strain snc1, stronger effect = lower value 1.02 | locus YBL061C, strain skt5, stronger effect = lower value 1.01 | locus YBR009C, strain hhf1, stronger effect = lower value 1.02 | locus YBR021W, strain FUR4, stronger effect = lower value 0.965 | locus YBR023C, strain chs3, stronger effect = lower value 0.998 | locus YBR171W, strain sec66, stronger effect = lower value 1.02 | locus YBR229C, strain ROT2, stronger effect = lower value 1 | locus YBR231C, strain swc5, stronger effect = lower value 1.01 | locus YBR279W, strain paf1, stronger effect = lower value 0.996 | locus YCL011C, strain gbp2, stronger effect = lower value 1.02 | locus YCL016C, strain dcc1, stronger effect = lower value 1.01 | locus YCL029C, strain bik1, stronger effect = lower value 1.02 | locus YCL069W, strain vba3, stronger effect = lower value 1.01 | locus YCR088W, strain abp1, stronger effect = lower value 1.01 | locus YDL005C, strain med2, stronger effect = lower value 0.994 | locus YDL035C, strain GPR1, stronger effect = lower value 0.992 | locus YDL040C, strain nat1, stronger effect = lower value 0.996 | locus YDL074C, strain BRE1, stronger effect = lower value 0.975 | locus YDL101C, strain DUN1, stronger effect = lower value 0.992 | locus YDL134C, strain PPH21, stronger effect = lower value 1.01 | locus YDL185W, strain tfp1, stronger effect = lower value 1.02 | locus YDL192W, strain arf1, stronger effect = lower value 1.02 | locus YDR001C, strain nth1, stronger effect = lower value 1.01 | locus YDR069C, strain doa4, stronger effect = lower value 0.994 | locus YDR101C, strain arx1, stronger effect = lower value 1 | locus YDR137W, strain rgp1, stronger effect = lower value 1.1 | locus YDR150W, strain NUM1, stronger effect = lower value 0.989 | locus YDR159W, strain sac3, stronger effect = lower value 0.989 | locus YDR162C, strain NBP2, stronger effect = lower value 0.97 | locus YDR195W, strain ref2 1.03 | locus YDR297W, strain sur2, stronger effect = lower value 1.01 | locus YDR318W, strain mcm21, stronger effect = lower value 1.03 | locus YDR334W, strain swr1, stronger effect = lower value 1.02 | locus YDR335W, strain msn5, stronger effect = lower value 1.02 | locus YDR388W, stronger effect = lower value 1.02 | locus YDR392W, strain spt3, stronger effect = lower value 1.02 | locus YDR502C, strain sam2, stronger effect = lower value 1.01 | locus YEL003W, strain gim4, stronger effect = lower value 1.01 | locus YEL037C, strain rad23, stronger effect = lower value 1.01 | locus YEL061C, strain CIN8 (second series), stronger effect = lower value 1.02 | locus YEL061C, strain CIN8, stronger effect = lower value 0.999 | locus YER015W, strain faa2, stronger effect = lower value 1.01 | locus YER016W, strain bim1, stronger effect = lower value 1.02 | locus YER110C, stronger effect = lower value 1.02 | locus YER111C, strain swi4, stronger effect = lower value 1.01 | locus YER155C, strain BEM2 (second series), stronger effect = lower value 0.999 | locus YER155C, strain BEM2, stronger effect = lower value 1 | locus YER167W, strain BCK2, stronger effect = lower value 1 | locus YFR010W, strain ubp6, stronger effect = lower value 0.987 | locus YGL078C, strain dbp3, stronger effect = lower value 1.01 | locus YGL086W, strain mad1, stronger effect = lower value 1.02 | locus YGL167C, strain pmr1, stronger effect = lower value 1.02 | locus YGL173C, strain kem1, stronger effect = lower value 1 | locus YGL227W, strain vid30, stronger effect = lower value 1.01 | locus YGL240W, strain doc1, stronger effect = lower value 0.991 | locus YGL248W, strain PDE1, stronger effect = lower value 0.998 | locus YGL253W, strain hxk2, stronger effect = lower value 1.01 | locus YGR078C, strain PAC10, stronger effect = lower value 0.988 | locus YGR135W, strain pre9, stronger effect = lower value 0.985 | locus YGR229C, strain SMI1, stronger effect = lower value 0.984 | locus YGR252W, strain gcn5, stronger effect = lower value 1.06 | locus YHR013C, strain ard1, stronger effect = lower value 1 | locus YHR027C, strain rpn1, stronger effect = lower value 1.02 | locus YHR030C, strain SLT2, stronger effect = lower value 1.01 and 1.02 | locus YHR079C, strain IRE1 (second series), stronger effect = lower value 1.01 | locus YHR079C, strain IRE1, stronger effect = lower value 1.04 | locus YHR094C, strain hxt1, stronger effect = lower value 1.02 | locus YHR129C, strain ARP1, stronger effect = lower value 1 | locus YHR142W, strain chs7, stronger effect = lower value 1.02 | locus YHR200W, strain rpn10, stronger effect = lower value 1.01 | locus YIL066C, strain RNR3, stronger effect = lower value 1.01 | locus YIL073C, strain SPO22, stronger effect = lower value 1.08 | locus YIL125W, strain kgd1, stronger effect = lower value 1 | locus YIR030C, strain dcg1, stronger effect = lower value 1.01 | locus YJL092W, strain hpr5, stronger effect = lower value 1.01 | locus YJL095W, strain BCK1 (second series), stronger effect = lower value 1.01 | locus YJL095W, strain BCK1, stronger effect = lower value 0.975 and 1.04 | locus YJL115W, strain asf1, stronger effect = lower value 1.02 | locus YJL129C, strain trk1, stronger effect = lower value 1.03 | locus YJL134W, strain LCB3, stronger effect = lower value 0.993 | locus YJL154C, strain vps35, stronger effect = lower value 1.01 | locus YJL164C, strain tpk1, stronger effect = lower value 1.01 | locus YJL166W, strain qcr8, stronger effect = lower value 1.01 | locus YJL168C, strain set2, stronger effect = lower value 1.03 | locus YJL187C, strain SWE1 (second series), stronger effect = lower value 1 | locus YJR043C, strain POL32, stronger effect = lower value 1 | locus YJR066W, strain TOR1, stronger effect = lower value 0.985 | locus YJR075W, strain HOC1, stronger effect = lower value 0.98
